In PubChem BioAssay (NCI):
The panel holds about 83,000 compounds, 20% with a hit somewhere; the sample as a whole holds those more often.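 Interpretation: 100, growth as untreated; towards 0, rising growth inhibition; 0, no net growth; 0 to -100, cell death. Compounds scoring below 10 were considered active.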 Unmarked numbers belong to inactive results. Activity calls are given as the source filed them.

Columns and labels:
Experiment in all cases: NCI-60 one-dose screen, 48 h (100 = growth as untreated, 0 = no growth, -100 = all killed)
RPMI-8226 leukemia = settings: 10 µM unless noted
OVCAR-8 ovarian = settings: 10 µM unless noted
OVCAR-5 ovarian = settings: 10 µM unless noted
OVCAR-4 ovarian = settings: 10 µM unless noted
SK-OV-3 ovarian = settings: 10 µM unless noted
IGROV1 ovarian = settings: 10 µM unless noted
OVCAR-3 ovarian = settings: 10 µM unless noted
HS 578T breast = settings: 10 µM unless noted
NCI/ADR-RES ovarian = settings: 10 µM unless noted
T-47D breast = settings: 10 µM unless noted
BT-549 breast = settings: 10 µM unless noted
MDA-MB-435 melanoma = settings: 10 µM unless noted
SW-620 colon = settings: 10 µM unless noted
MCF7 breast = settings: 10 µM
HCT-116 colon = settings: 10 µM unless noted
HCC-2998 colon = settings: 10 µM unless noted
KM12 colon = settings: 10 µM unless noted

| SMILES | growth (RPMI-8226 leukemia) | growth (OVCAR-8 ovarian) | growth (OVCAR-5 ovarian) | growth (OVCAR-4 ovarian) | growth (SK-OV-3 ovarian) | growth (IGROV1 ovarian) | growth (OVCAR-3 ovarian) | growth (HS 578T breast) | growth (NCI/ADR-RES ovarian) | growth (T-47D breast) | growth (BT-549 breast) | growth (MDA-MB-435 melanoma) | growth (SW-620 colon) | growth (MCF7 breast) | growth (HCT-116 colon) | growth (HCC-2998 colon) | growth (KM12 colon) |
| --- | --- | --- | --- | --- | --- | --- | --- | --- | --- | --- | --- | --- | --- | --- | --- | --- | --- |
| Nc1ncnc(N)c1NC(=O)c1ccc(OCc2ccccc2)cc1 | 105% | 102% | 106% | 107% | 102% | 106% | 110% | 103% | 113% | 96% | 107% | 109% | 98.1% | 103% | 111% | 115% | 104% |
| COc1cc2c(cc1OC)C(=O)C(CC1CCN(C(=O)Nc3ccc(C)cc3)CC1)C2 (centres undefined) | 111% | 106% | 86.9% | 89.8% | 98.5% | 96.1% | 100% | 82.1% | 99.6% | 89.1% | 96.6% | 97.7% | 94.6% | 90.4% | 97.4% | 116% | 94.3% |
| CCCc1c(C)c2sc(=O)[nH]c2[nH]c1=O | 112% | 104% | 103% | 100% | 104% | 112% | 113% | 103% | 105% | 102% | 110% | 112% | 102% | 97.6% | 106% | 106% | 105% |
| COc1cc(C(=O)O/N=C(\N)Cc2cccc3ccccc23)cc(OC)c1OC | -36.4% (active) | 1.62% (active) | 48% | 66.8% | 69.2% | 46.9% | 6.38% (active) | 26% | 59.8% | -73.1% (active) | 56.4% | -85.2% (active) | -76.7% (active) | -85.7% (active) | -71.4% (active) | -82.5% (active) | -68.4% (active) |
| Nc1nonc1-n1nncc1-c1cccnc1 | 105% | 111% | 110% | 98.8% | 104% | 103% | 116% | 101% | 105% | 93.9% | 105% | 102% | 111% | 93.4% | 106% | 112% | 105% |
| CCN(CC)CCCNc1ccnc2cc3ccccc3cc12 | 74.2% | 60.1% | 84.7% | 77.4% | 72.4% | 81.2% | 74.5% | 68.4% | 71.1% | 66% | 94.2% | 87.3% | 83% | 81.7% | 60.1% | 78.7% | 80.8% |
| COc1ccc(CCN2C(=O)CCSC2=S)cc1OC | 37.4% | 97.2% | 96.8% | 90.5% | 105% | 107% | 105% | 93.7% | 103% | 43.4% | 114% | 96.2% | 87.6% | 28% | 103% | 102% | 5.07% (active) |
| COC(=O)C1=Nc2ccc(F)cc2/C1=C/c1sc(=S)[nH]c1O | -9.01% (active) | 13.3% | 43.6% | 58.2% | 28.5% | 14.4% | -1.67% (active) | 23.1% | 7.28% (active) | 61.2% | -3.33% (active) | -20.9% (active) | 22.6% | 12.5% | 6.89% (active) | 25% | 10.3% |
| COc1ccc(N)c(-c2cc3c(c4c2[nH]c2ccc(OC)cc24)CCCC3)c1 | 68.5% | 87.4% | 95.5% | 93.3% | 77.3% | 71.1% | 86.1% | 85.9% | 85.7% | 62.7% | 74.6% | 93.6% | 83.3% | 69.1% | 58.4% | 104% | 80.2% |
| O=C(Nc1ccc(N2CCNCC2)cn1)c1[nH]ncc1Nc1ncnc2sccc12 | 1.87% (active) | -33.5% (active) | 67% | 21.3% | 70.4% | 78.1% | 33.2% | 69.9% | 91% | -4.16% (active) | 93.4% | -86.1% (active) | -89.2% (active) | 20.1% | -68.2% (active) | 52.6% | 57.3% |
| Nc1no[n+]([O-])c1-c1nnc2c(n1)-c1ccccc1C2=O | 18.1% | 65.7% | 83.9% | -97.5% (active) | 111% | 82.6% | -20.2% (active) | 89% | 72.1% | 61% | 80.8% | 18.8% | 29.9% | -48.9% (active) | 1.78% (active) | 68.1% | 73.1% |
| COc1ccc(-c2nc(-c3ccccc3)c(-c3ccccc3)[nH]2)cc1OC1CCCCC1 | 58.9% | 86.7% | 96.6% | 74.2% | 98.9% | 102% | 72.6% | 91.2% | 87.7% | 82.6% | 118% | 84.8% | 88.8% | 73.6% | 88.4% | 90.8% | 89.3% |
